# The panel holds about 83,000 compounds, 20% with a hit somewhere; the sample as a whole holds those more often.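 Growth was measured after 48 h exposure to one concentration of compound in 96-well plates. Values under 10 count as active.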 Unmarked numbers belong to inactive results. Calls of active or inactive are those of the source.
# What was measured:
# Assay in all cases: NCI-60 one-dose screen, 48 h (100 = growth as untreated, 0 = no growth, -100 = all killed)
# Conditions in all cases: 10 µM unless noted
# [1] = tested on: SK-MEL-2 melanoma
# [2] = tested on: EKVX NSCLC
# [3] = tested on: SN12C renal
# [4] = tested on: UO-31 renal
# [5] = tested on: TK-10 renal
# [6] = tested on: ACHN renal
# [7] = tested on: CAKI-1 renal
# [8] = tested on: A498 renal
# [9] = tested on: CCRF-CEM leukemia
# [10] = tested on: MOLT-4 leukemia
Structure (SMILES),growth [1],growth [2],growth [3],growth [4],growth [5],growth [6],growth [7],growth [8],growth [9],growth [10]
Cc1c(C(=O)OC(=NC2CCCCC2)NC2CCCCC2)sc2c1c(=O)nc1c(C#N)n[nH]n12,93.6%,109%,117%,79.6%,117%,106%,101%,119%,300%,99.7%
COc1ccc(N=C(c2ccccc2)C2C(=O)c3ccccc3C2=O)cc1,40.8%,104%,104%,40.5%,103%,72.1%,88.1%,61.2%,46.1%,49.2%
Fc1cnc(NC2CC2)nc1-c1cnc2ccc(N3CCOCC3)cn12,-34.1% (active),-19.5% (active),8.74% (active),7.85% (active),6.32% (active),3.03% (active),4.17% (active),-29.5% (active),6.3% (active),2.32% (active)
CC(=O)N1C(=S)NC(=O)C1Cn1c(-c2ccccc2)nc2ccccc21 (stereo not given),109%,96.3%,98.6%,80.8%,121%,100%,90.4%,70.7%,97.1%,96.5%
CCN(CC)CCCC(C)Nc1c2ccc(Cl)cc2nc2ccc(O)cc12 (stereo not given),52.6%,48.6%,30.8%,34.4%,55%,24.2%,70.9%,90.7%,48.3%,7.11% (active)
S=C(c1ccc2c(c1)OCO2)N1CCN(c2ccccc2Cl)CC1,97.3%,124%,110%,79.4%,105%,99%,83.8%,97%,96.1%,95.8%
Cc1cccc(NC(=O)CSc2nc3ccccc3[nH]2)c1,109%,93.4%,98.8%,75%,106%,97.5%,82.6%,53.4%,102%,102%
COc1ccc(NC(=O)CSc2nnc(-c3cc(-c4ccccc4)nc4ccccc34)n2-c2ccccc2)cc1,102%,78.1%,88.9%,67%,117%,94.6%,80%,74.3%,86.9%,80.2%
Cc1cc(/C=C\c2ccc3ccccc3[n+]2C)c(O)c2ncccc12,35.9%,18.7%,3.73% (active),16.8%,23.2%,6.11% (active),-0.345% (active),30.5%,25.6%,0.695% (active)
COc1ccc(-c2nc3ccc4[nH]ncc4c3c3c2CCCC3)cc1B(O)O,56.1%,17.7%,52%,33.7%,49.5%,20.9%,-1.55% (active),8.27% (active),46.8%,48.8%
NC(=O)c1ccc[n+]([C@@H]2O[C@H](COP(=O)([O-])OP(=O)(O)OC[C@H]3O[C@@H](n4cnc5c(N)ncnc54)[C@H](O)[C@@H]3O)[C@@H](O)[C@H]2O)c1,137%,106%,107%,105%,120%,106%,98.3%,97.2%,95.4%,108%
CC(C)(C)CC(C)(C)Nc1c(-c2ccncc2)nc2cnccn12,106%,93.1%,102%,86.7%,99.2%,87.7%,80.6%,90.9%,91.6%,94.1%
CC1(C)CC(=O)CC2(C1)N=C(N)Nc1nc3ccccc3n12 (stereo not given),100%,102%,100%,96.6%,105%,91.9%,105%,99.7%,93%,82.3%
CCC1(C2CCCC2)NC(=O)NC1=O (stereo not given),102%,105%,99%,87.4%,113%,93.8%,100%,100%,87.8%,110%
C=CCSc1nc2ccccc2cc1/C=N/O,84.4%,76.6%,89.5%,58.9%,108%,87.6%,75.1%,98%,95.5%,86.7%
COc1ccc(OC)c(-c2c(C#N)c(-c3ccc(Cl)cc3)nc3c2c(-c2ccccc2)nn3-c2ccccc2)c1,102%,102%,95%,81.4%,103%,102%,67.9%,113%,98.8%,86.1%
COc1ccc(-c2cc(-c3cc(OC)c(OC)c(OC)c3)c(C#N)c(N3CCOCC3)n2)cc1O,68.2%,59.8%,60.1%,56.8%,73.3%,66.7%,51.5%,74.8%,42.8%,55.4%
Cc1cc(C(=O)c2ccccc2)c(C)c2c1[nH]c1ccc(Cl)cc12,52.1%,42.8%,22.1%,25%,93.7%,24.8%,24.7%,-11.8% (active),8.5% (active),15.9%
COc1cc(C2CC(=O)Nc3c2c(C)nn3-c2nc3ccccc3[nH]2)c(OC)c2c1OCO2 (stereo not given),80.7%,71.7%,82.2%,40.2%,36.4%,86.2%,40.6%,38.8%,61.7%,13.5%
COc1cccc(-c2nc3sccn3c2-c2ccnc(NCCNS(=O)(=O)c3cccc(F)c3)c2)c1,40.8%,38.5%,27.6%,6.44% (active),51.4%,20.5%,21.3%,36.6%,16.5%,20.2%
CCOP(=O)(OCC)C1CP(=O)(c2ccccc2)CC(C)=C1Cl (stereo not given),102%,107%,96%,68.1%,77.1%,109%,108%,111%,-90.6% (active),93%
Cc1c(C(=O)NC(Cc2ccccc2)C(O)C(=O)NCc2ccc(F)cc2)[nH]c2ccccc2c1=O (stereo not given),108%,104%,107%,94%,102%,107%,102%,107%,109%,93.6%
CCc1c2c(nc3ccc(OC(=O)OCc4ccc(B5OC(C)(C)C(C)(C)O5)cc4)cc13)-c1cc3c(c(=O)n1C2)COC(=O)[C@]3(O)CC,-30.5% (active),37.3%,-4.2% (active),-72.1% (active),0.26% (active),-53.6% (active),-44.1% (active),-65.1% (active),17.9%,20.3%
Cn1c(=O)c2c(nc(Cl)n2CCl)n(C)c1=O,89.9%,112%,106%,93.4%,95.6%,104%,98.5%,118%,84.9%,99.7%
O=C1/C(=C/c2ccccc2)CCc2nc3ccccc3c(/C=C/c3ccc(Cl)cc3)c21,93.7%,79%,83.5%,69.1%,145%,97.3%,83.7%,92.1%,84.1%,80.3%
Cc1ccc(S(=O)(=O)NCC[C@@H]2C[C@H]2c2cc3ccccc3s2)cc1,111%,95%,91.6%,84%,110%,102%,79.6%,81.7%,96.4%,92.6%
Cc1ccccc1NC(=O)N/C(N)=N/c1nc(-c2cccc([N+](=O)[O-])c2)cs1,37.3%,49.3%,54.8%,58.1%,101%,53.7%,26.4%,-3.64% (active),35.9%,30.2%

Structure (SMILES),growth [1],growth [2],growth [3],growth [4],growth [5],growth [6],growth [7],growth [8],growth [9],growth [10]
Cc1ccc(/C=C2\C(=O)N(C)c3ccc(S(=O)(=O)Nc4ccc(C(C)(C)C)cc4)cc32)s1,90.3%,54.3%,36.7%,56.9%,70.2%,59.8%,55.2%,75.9%,65.6%,78.2%
COCCc1ccc(OCC(O)CNC(C)C)cc1 (stereo not given),108%,96%,109%,79.4%,110%,108%,96.4%,103%,96%,91.4%
COc1ccc2c(c1)C(=O)/C(=C/c1cccc(OCC(=O)Nc3nc(C)c(C)s3)c1)O2,59.9%,-45.3% (active),3.1% (active),-79.1% (active),-14.3% (active),-56.5% (active),-81.5% (active),97.2%,-69.6% (active),-65.4% (active)
Cc1ccc(S(=O)(=O)N/N=C\c2cc(Cl)ccc2O)cc1,99.7%,113%,101%,83.7%,88.4%,75.4%,73.9%,86.7%,74%,98.1%
COc1ccc(C(=O)Nn2c(NCC(=O)N3c4ccccc4Sc4ccccc43)nnc2-c2ccc(O)cc2)cc1,108%,108%,94.7%,98.1%,109%,103%,107%,90.2%,110%,110%
O=c1c2cc(F)ccc2sc2c(NCCN3CCCCC3)nc3ccccc3c12,98.7%,61%,48.6%,27.1%,77.7%,42.7%,38.6%,61.6%,44.3%,27.5%
OC(COc1ccccc1Cl)COc1ccccc1Cl,107%,106%,97%,82.1%,102%,97.3%,106%,85.2%,-46.3% (active),92.3%
Cc1nn(-c2ccccc2)c(Oc2ccc(Cl)cc2)c1/C=N\N=c1/sc2ccccc2n1C,78.1%,85.5%,88.4%,62.1%,117%,93.9%,81.3%,92.2%,86.8%,74.1%
Cc1c(Cl)cc(-n2c(=O)c3ccccc3c3ccccc3c2=O)cc1Cl,98.3%,97%,85.2%,65.3%,111%,101%,80.9%,141%,97.9%,95.5%
Cc1ccc2nc(C)c(-c3nnc(SCc4ccc(C#N)cc4)o3)n2c1,101%,83.8%,92.9%,67%,120%,88.4%,85.3%,72%,117%,101%
Cc1cc(O)c(C2=NN(c3ccc(S(N)(=O)=O)cc3)C(c3ccccc3Cl)C2)cc1Cl (stereo not given),25.2%,-1.91% (active),18.8%,16.5%,60.6%,15.7%,-3.01% (active),45.9%,9.09% (active),-31.6% (active)
COc1ccc(C(=NN=C(N)N)c2ccc(OC)cc2)cc1,32.3%,81.9%,49.9%,62.4%,40.1%,37.6%,73.4%,66.7%,60%,40%
O=C(NC(Cc1nnc2n(Cc3ccccc3)c(=O)c3c4c(sc3n12)CCCC4)c1ccc(Cl)cc1)c1ccccc1 (stereo not given),95.7%,94.6%,92.4%,-5.74% (active),99%,67.5%,94.3%,83.5%,80.5%,53.1%
CC1=C([Se]CC(OC(=O)CC[Se]c2ccccc2)C(=O)NCCCCCC(=O)OCc2ccccc2)C(=O)c2ccccc2C1=O (stereo not given),47.8%,27.1%,13.4%,15.4%,40.9%,23.8%,32.2%,71.9%,9.75% (active),17.1%
O=C(/C=C/c1cccc(O)c1)c1cccc(-n2cc(-c3ccc4ccccc4c3)[nH]c2=O)c1,84.4%,11.2%,5.36% (active),35.5%,-5.34% (active),-40.7% (active),-1.58% (active),91.9%,1.72% (active),-1.37% (active)
CCOC(=O)c1ccc(N2NC(=O)/C(=C/c3ccc([N+](=O)[O-])o3)C2=O)cc1,31.8%,111%,119%,100%,106%,104%,108%,109%,89.3%,105%
O=C1CCC2=C3C4CCCCC4C(=O)C4CCCC(OC2C1)C34 (stereo not given),3.05% (active),97.2%,14.1%,-43.5% (active),64.3%,-23.3% (active),-27.2% (active),104%,15.6%,7.03% (active)
OC(c1cccc(-n2ccc(C(F)(F)F)n2)c1)c1cnccc1NC1CCCCCC1 (stereo not given),27.1%,72.6%,47.8%,41.5%,86.7%,-32.2% (active),66.5%,60.4%,8.54% (active),-14.2% (active)
CCCCN(CCCC)CC(C)(C)C(O)c1ccc(OC)c2ccccc12 (stereo not given),76.7%,44%,46.7%,34.1%,51.4%,56.5%,23.1%,59.3%,50%,27.6%
CNC(=O)CCN1CCN(CC/C=C2\c3ccccc3Sc3ccc(Cl)cc32)CC1,28.5%,103%,95.5%,53.9%,81.4%,94.3%,94%,74.5%,90.2%,50.9%
O=c1ccn2nc3ccccc3c2[nH]1,108%,63.6%,84.8%,76.6%,121%,91.1%,89.4%,125%,118%,108%
CCOc1ccccc1-n1c(CN2CCN(C(=O)COc3ccc(CNCCCCCCN4C5CCCC4CC(OC(=O)Nc4cc(C)ccc4OC)C5)cc3)CC2)nc2ccccc2c1=O (stereo not given),-90.9% (active),-92.1% (active),-91% (active),-98.5% (active),-86.3% (active),-100% (active),-100% (active),-93.4% (active),-64.9% (active),-68% (active)
O=C1Nc2ccc(F)cc2C12Nc1cc(Cl)ccc1S2 (stereo not given),157%,89.2%,97.9%,80.4%,188%,99.8%,55.2%,89.2%,76.4%,74.5%
N#C/C(=C\c1ccc(-c2ccccc2F)o1)c1nc(-c2ccco2)cs1,96.5%,67%,96.7%,68.8%,65.2%,90.4%,56.8%,66.9%,95%,91.9%
Cc1ccc(C(=NN=C(N)N)c2ccc(C)cc2)cc1,-4.66% (active),52.4%,22.6%,21%,12.9%,23.8%,27.1%,17.1%,14.7%,5.74% (active)
O=C1N=c2cc3c(cc2=C/C1=C/c1sc(=S)n(CCc2ccc(O)cc2)c1O)OCCO3,82.9%,61.3%,5.51% (active),71.1%,90.3%,6.54% (active),59.7%,80.2%,40.9%,21.5%
O=C(CSc1nccc(Nc2ccc(S(=O)(=O)Nc3nccs3)cc2)n1)c1ccc(F)cc1,105%,97.5%,110%,75.8%,110%,103%,96.4%,109%,108%,115%

# Reference: PubChem BioAssay (NCI)
